Assay results published in PubChem BioAssay (EPA / NIEHS).
Activity calls are given as the source filed them. The calls were made as follows: active = hit-call score of the fitted dose curve at least 0.9, where 1 is the maximum; inactive = score below 0.9.

Experiment: ATG_FoxO_CIS: Attagene CIS-FACTORIAL HepG2 Assay for human Forkhead box O (FoxO) (AID 2282943)
Conditions: HepG2 Attagene cis-reporter, FoxO element, mRNA; actives raise or lower the signal
Experimental: ATG_CIS is a cell-based, multiplexed-readout assay that uses HepG2, a human liver cell line, with measurements taken at 24 hours after chemical dosing in a 24-well plate.ATG_FoxO_CIS is one of 52 assay component(s) measured or calculated from the ATG_CIS assay. It is designed to make measurements of mRNA induction, a form of inducible reporter, as detected with fluorescence intensity signals by Reverse transcription polymerase chain reaction (RT-PCR) and Capillary electrophoresis technology.Data from the assay component ATG_FoxO_CIS was analyzed into 1 assay endpoint. This assay endpoint, ATG_FoxO_CIS, was analyzed with bidirectional fitting relative to DMSO as the negative control and baseline of activity. Using a type of inducible reporter, measures of mRNA for gain or loss-of-signal activity can be used to understand the reporter gene at the transcription factor-level as they relate to the gene FOXO1 and FOXO3. Furthermore, this assay endpoint can be referred to as a primary readout, because this assay has produced multiple assay endpoints where this one serves a reporter gene function. To generalize the intended target to other relatable targets, this assay endpoint is annotated to the dna binding intended target family, where the subfamily is forkhead box protein.
Human liver HepG2 cells are transiently transfected with multiple reporter transcription units (MRTUs) in 6-well plates using FuGene 6 reagent (Roche; 3 ml FuGene/1 mg DNA). The MRTU constructs are regulated by a cis-regulating element (promoter). […] A major difference between the CIS and TRANS system is that in CIS activities of endogenous TFs are measured, whereas the TRANS assay evaluates changes in activities of exogenous, chimeric NR-Gal4 proteins. […] At the end of 24 hour incubation, total RNA was isolated using TriZol reagent (Invitrogen). The isolated RNA is then reverse-transcribed using oligo(dT) primer and Mo-MLV reverse transcriptase (Invitrogen) with DNAse I (Ambion) treatment for 30 min. The one-tenth of the produced cDNA was amplified by PCR using Taq DNA polymerase (Invitrogen) and two reporter sequence-specific primers. The PCR products were fluorescently labeled by primer extension with 6-arboxyfluorescein (6-FAM) 5'-labeled reporter sequence-specific primer (2 min at 95 C, 20 s at 68 C and 10 min at 72 C) and these products were digested with 5U of HpaI (New England Biolabs) for 2h at 37 C. The fragments were purified using Qiaquick PCR columns (Qiagen), analyzed on an ABI 3130xL genetic analyzer (Applied Biosystems) with peak positions identified by using a set of X-rhodamine (ROX)-labeled MapMarker1000 molecular weight standards (BioVentures). The raw capillary electrophoresis data was processed using Attagraph software (Attagene).

outcome, inactive:
COC(=O)c1ccccc1OC
CCCCCCCCCCCCCCCC[N+](C)(C)CC
C[C@]12C=CC(=O)C=C1CC[C@@H]1[C@@H]2[C@@H](O)C[C@@]2(C)[C@H]1CC[C@]2(O)C(=O)CO
CC(C)(C)C(=O)CCc1ccc(Cl)cc1
CC(C)=CCC/C(C)=C\C#N
COC(=O)c1c(C)cc(O)c(C)c1O
Nc1nc2ccccc2[nH]1
CC(=O)OCC(C)OC(C)=O (stereo not given)
CCCCC/C=C\C/C=C\CCCCCCCC(=O)OC
O=CC1CC1
[Cl][In]([Cl])[Cl]
Cc1ccc(N/N=c2\c(=O)cc/c(=N/Nc3ccc(S(=O)(=O)O)cc3)c2=O)c(C)c1
CCOc1ccc(N)c([N+](=O)[O-])c1
CC(=O)Nc1nnc(S(N)(=O)=O)s1
Cn1c([N+](=O)[O-])cnc1COC(N)=O
CCCCC(CC)CCC(CC(C)C)OS(=O)(=O)O (stereo not given)
Cc1ccc(OC(=O)CC(C)C)cc1
COC(=O)/C=C/C(C)=C\C=C\C(C)=C\C=C\C=C(C)\C=C\C=C(C)\C=C\C(=O)O
CC1(C)S[C@@H]2[C@H](NC(=O)COc3ccccc3)C(=O)N2[C@H]1C(=O)O
O=P(O)(O)Oc1ccccc1
[Cl][Nd]([Cl])[Cl]
CCCCC(CC)COCC1CO1 (stereo not given)
CCCCCCCCCCCCCOP(=O)(O)O
CCN(CCC#N)c1ccc(N=Nc2c(Cl)cc([N+](=O)[O-])cc2Cl)cc1
Cc1c(C)c([N+](=O)[O-])c(C(C)(C)C)c([N+](=O)[O-])c1C
C=CC(=O)NC(C)(C)CS(=O)(=O)O
SCCc1cnccn1
O=C(c1ccccc1)c1ccc(O)c(O)c1O
O=c1c2ccccc2nnn1CCl
C=CCOCC(O)CCl (stereo not given)
C=CCOc1c(Br)cc(Br)cc1Br
COc1ccc(NC(C)=O)cc1N
CCN(CC)c1ccc(C(=O)c2ccccc2C(=O)O)c(O)c1
c1cc(N(CC2CO2)CC2CO2)ccc1OCC1CO1 (stereo not given)
COc1c2ccoc2cc2oc(=O)ccc12
CC(C)c1ccc2c(c1)CC[C@H]1[C@](C)(CN)CCC[C@]21C
CC(C)c1ccc(C#N)cc1
CC(=O)OCC(=O)[C@@]12N=C(C)O[C@@H]1C[C@H]1[C@@H]3CCC4=CC(=O)C=C[C@]4(C)[C@H]3[C@@H](O)C[C@@]12C
Cc1cc(C)c(C(=O)O)c(C)c1
CC(C)C1=CC2=CC[C@@H]3[C@](C)(CCC[C@@]3(C)C(=O)O)[C@H]2CC1
